# Biological target: AgAbp1
# Experiment: SPOT peptide array binding signal intensity (averaged, normalized) (arbitrary units (background-subtracted, floor 0; scale differs between SH3 domains)); higher = stronger binding of the SH3 domain to the peptide
# Method in brief: (§1)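 Cellulose membranes carried synthetic 15-mer peptides with cysteines swapped for serines. These were incubated overnight at 4°C with 10 μg/ml of GST-fused SH3 domains from four yeast species in TBS-based blocking buffer. Binding signal, detected with anti-GST antibody and quantified in Genespotter, is the normalized, background-subtracted spot intensity averaged over replicates, in arbitrary units specific to each domain.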
row,Binder,SPOT peptide array binding signal intensity
1,AIPPPVPNRPGGTTN,≤ 0

# Biological target: AgBbc1
# Experiment: as above
# Method in brief: as §1
row,Binder,SPOT peptide array binding signal intensity
1,AIPPPVPNRPGGTTN,1380

# Biological target: AgBem1-D1
# Experiment: as above
# Method in brief: as §1
row,Binder,SPOT peptide array binding signal intensity
1,AIPPPVPNRPGGTTN,≤ 0

# Biological target: AgBzz1-D1
# Experiment: as above
# Method in brief: as §1
row,Binder,SPOT peptide array binding signal intensity
1,AIPPPVPNRPGGTTN,61

# Biological target: AgBzz1-D2
# Experiment: as above
# Method in brief: as §1
row,Binder,SPOT peptide array binding signal intensity
1,AIPPPVPNRPGGTTN,≤ 0

# Biological target: AgCyk3
# Experiment: as above
# Method in brief: as §1
row,Binder,SPOT peptide array binding signal intensity
1,AIPPPVPNRPGGTTN,≤ 0

# Biological target: AgFus1
# Experiment: as above
# Method in brief: as §1
row,Binder,SPOT peptide array binding signal intensity
1,AIPPPVPNRPGGTTN,≤ 0

# Biological target: AgHof1
# Experiment: as above
# Method in brief: as §1
row,Binder,SPOT peptide array binding signal intensity
1,AIPPPVPNRPGGTTN,≤ 0

# Biological target: AgHse1
# Experiment: as above
# Method in brief: as §1
row,Binder,SPOT peptide array binding signal intensity
1,AIPPPVPNRPGGTTN,13

# Biological target: AgLsb1
# Experiment: as above
# Method in brief: as §1
row,Binder,SPOT peptide array binding signal intensity
1,AIPPPVPNRPGGTTN,373

# Biological target: AgLsb4
# Experiment: as above
# Method in brief: as §1
row,Binder,SPOT peptide array binding signal intensity
1,AIPPPVPNRPGGTTN,1024

# Biological target: AgMyo5
# Experiment: as above
# Method in brief: as §1
row,Binder,SPOT peptide array binding signal intensity
1,AIPPPVPNRPGGTTN,3.5

# Biological target: AgNbp2
# Experiment: as above
# Method in brief: as §1
row,Binder,SPOT peptide array binding signal intensity
1,AIPPPVPNRPGGTTN,≤ 0

# Biological target: AgRvs167
# Experiment: as above
# Method in brief: as §1
row,Binder,SPOT peptide array binding signal intensity
1,AIPPPVPNRPGGTTN,269

# Biological target: AgSho1
# Experiment: as above
# Method in brief: as §1
row,Binder,SPOT peptide array binding signal intensity
1,AIPPPVPNRPGGTTN,≤ 0

# Biological target: AgSla1-D1-D2
# Experiment: as above
# Method in brief: as §1
row,Binder,SPOT peptide array binding signal intensity
1,AIPPPVPNRPGGTTN,≤ 0

# Biological target: AgSla1-D3
# Experiment: as above
# Method in brief: as §1
row,Binder,SPOT peptide array binding signal intensity
1,AIPPPVPNRPGGTTN,≤ 0

# Biological target: CaAbp1-D1
# Experiment: as above
# Method in brief: as §1
row,Binder,SPOT peptide array binding signal intensity
1,AIPPPVPNRPGGTTN,≤ 0

# Biological target: CaAbp1-D2
# Experiment: as above
# Method in brief: as §1
row,Binder,SPOT peptide array binding signal intensity
1,AIPPPVPNRPGGTTN,≤ 0

# Biological target: CaBbc1
# Experiment: as above
# Method in brief: as §1
row,Binder,SPOT peptide array binding signal intensity
1,AIPPPVPNRPGGTTN,2040

# Biological target: CaBem1-D1
# Experiment: as above
# Method in brief: as §1
row,Binder,SPOT peptide array binding signal intensity
1,AIPPPVPNRPGGTTN,0.5

# Biological target: CaBzz1-D1
# Experiment: as above
# Method in brief: as §1
row,Binder,SPOT peptide array binding signal intensity
1,AIPPPVPNRPGGTTN,570

# Biological target: CaBzz1-D2
# Experiment: as above
# Method in brief: as §1
row,Binder,SPOT peptide array binding signal intensity
1,AIPPPVPNRPGGTTN,79

# Biological target: CaCyk3
# Experiment: as above
# Method in brief: as §1
row,Binder,SPOT peptide array binding signal intensity
1,AIPPPVPNRPGGTTN,192

# Biological target: CaFus1
# Experiment: as above
# Method in brief: as §1
row,Binder,SPOT peptide array binding signal intensity
1,AIPPPVPNRPGGTTN,≤ 0

# Biological target: CaHof1
# Experiment: as above
# Method in brief: as §1
row,Binder,SPOT peptide array binding signal intensity
1,AIPPPVPNRPGGTTN,0.5

# Biological target: CaHse1
# Experiment: as above
# Method in brief: as §1
row,Binder,SPOT peptide array binding signal intensity
1,AIPPPVPNRPGGTTN,1.75

# Biological target: CaLsb1
# Experiment: as above
# Method in brief: as §1
row,Binder,SPOT peptide array binding signal intensity
1,AIPPPVPNRPGGTTN,1

# Biological target: CaLsb4
# Experiment: as above
# Method in brief: as §1
row,Binder,SPOT peptide array binding signal intensity
1,AIPPPVPNRPGGTTN,2490

# Biological target: CaMyo5
# Experiment: as above
# Method in brief: as §1
row,Binder,SPOT peptide array binding signal intensity
1,AIPPPVPNRPGGTTN,≤ 0

# Biological target: CaNbp2
# Experiment: as above
# Method in brief: as §1
row,Binder,SPOT peptide array binding signal intensity
1,AIPPPVPNRPGGTTN,1

# Biological target: CaRvs167
# Experiment: as above
# Method in brief: as §1
row,Binder,SPOT peptide array binding signal intensity
1,AIPPPVPNRPGGTTN,1180

# Biological target: CaRvs167-3
# Experiment: as above
# Method in brief: as §1
row,Binder,SPOT peptide array binding signal intensity
1,AIPPPVPNRPGGTTN,1.25

# Biological target: CaSho1
# Experiment: as above
# Method in brief: as §1
row,Binder,SPOT peptide array binding signal intensity
1,AIPPPVPNRPGGTTN,7

# Biological target: CaSla1-D1-D2
# Experiment: as above
# Method in brief: as §1
row,Binder,SPOT peptide array binding signal intensity
1,AIPPPVPNRPGGTTN,≤ 0

# Biological target: CaSla1-D3
# Experiment: as above
# Method in brief: as §1
row,Binder,SPOT peptide array binding signal intensity
1,AIPPPVPNRPGGTTN,≤ 0

# Biological target: ScAbp1
# Experiment: as above
# Method in brief: as §1
row,Binder,SPOT peptide array binding signal intensity
1,AIPPPVPNRPGGTTN,≤ 0

# Biological target: ScBbc1
# Experiment: as above
# Method in brief: as §1
row,Binder,SPOT peptide array binding signal intensity
1,AIPPPVPNRPGGTTN,515

# Biological target: ScBem1-D1
# Experiment: as above
# Method in brief: as §1
row,Binder,SPOT peptide array binding signal intensity
1,AIPPPVPNRPGGTTN,≤ 0

# Biological target: ScBzz1-D1
# Experiment: as above
# Method in brief: as §1
row,Binder,SPOT peptide array binding signal intensity
1,AIPPPVPNRPGGTTN,5

# Biological target: ScBzz1-D2
# Experiment: as above
# Method in brief: as §1
row,Binder,SPOT peptide array binding signal intensity
1,AIPPPVPNRPGGTTN,1.5

# Biological target: ScCyk3
# Experiment: as above
# Method in brief: as §1
row,Binder,SPOT peptide array binding signal intensity
1,AIPPPVPNRPGGTTN,≤ 0

# Biological target: ScFus1
# Experiment: as above
# Method in brief: as §1
row,Binder,SPOT peptide array binding signal intensity
1,AIPPPVPNRPGGTTN,≤ 0

# Biological target: ScHof1
# Experiment: as above
# Method in brief: as §1
row,Binder,SPOT peptide array binding signal intensity
1,AIPPPVPNRPGGTTN,3

# Biological target: ScHse1
# Experiment: as above
# Method in brief: as §1
row,Binder,SPOT peptide array binding signal intensity
1,AIPPPVPNRPGGTTN,8

# Biological target: ScLsb1
# Experiment: as above
# Method in brief: as §1
row,Binder,SPOT peptide array binding signal intensity
1,AIPPPVPNRPGGTTN,1120

# Biological target: ScLsb2
# Experiment: as above
# Method in brief: as §1
row,Binder,SPOT peptide array binding signal intensity
1,AIPPPVPNRPGGTTN,302

# Biological target: ScLsb3
# Experiment: as above
# Method in brief: as §1
row,Binder,SPOT peptide array binding signal intensity
1,AIPPPVPNRPGGTTN,1950

# Biological target: ScLsb4
# Experiment: as above
# Method in brief: as §1
row,Binder,SPOT peptide array binding signal intensity
1,AIPPPVPNRPGGTTN,857

# Biological target: ScMyo3
# Experiment: as above
# Method in brief: as §1
row,Binder,SPOT peptide array binding signal intensity
1,AIPPPVPNRPGGTTN,26

# Biological target: ScMyo5
# Experiment: as above
# Method in brief: as §1
row,Binder,SPOT peptide array binding signal intensity
1,AIPPPVPNRPGGTTN,1.75

# Biological target: ScNbp2
# Experiment: as above
# Method in brief: as §1
row,Binder,SPOT peptide array binding signal intensity
1,AIPPPVPNRPGGTTN,15

# Biological target: ScPex13
# Experiment: as above
# Method in brief: as §1
row,Binder,SPOT peptide array binding signal intensity
1,AIPPPVPNRPGGTTN,858

# Biological target: ScRvs167
# Experiment: as above
# Method in brief: as §1
row,Binder,SPOT peptide array binding signal intensity
1,AIPPPVPNRPGGTTN,1860

# Biological target: ScSho1
# Experiment: as above
# Method in brief: as §1
row,Binder,SPOT peptide array binding signal intensity
1,AIPPPVPNRPGGTTN,≤ 0

# Biological target: ScSla1-D1-D2
# Experiment: as above
# Method in brief: as §1
row,Binder,SPOT peptide array binding signal intensity
1,AIPPPVPNRPGGTTN,13.5

# Biological target: ScSla1-D3
# Experiment: as above
# Method in brief: as §1
row,Binder,SPOT peptide array binding signal intensity
1,AIPPPVPNRPGGTTN,≤ 0

# Biological target: SpAbp1-D1
# Experiment: as above
# Method in brief: as §1
row,Binder,SPOT peptide array binding signal intensity
1,AIPPPVPNRPGGTTN,≤ 0

# Biological target: SpBbc1
# Experiment: as above
# Method in brief: as §1
row,Binder,SPOT peptide array binding signal intensity
1,AIPPPVPNRPGGTTN,358

# Biological target: SpBzz1-D1
# Experiment: as above
# Method in brief: as §1
row,Binder,SPOT peptide array binding signal intensity
1,AIPPPVPNRPGGTTN,146

# Biological target: SpBzz1-D2
# Experiment: as above
# Method in brief: as §1
row,Binder,SPOT peptide array binding signal intensity
1,AIPPPVPNRPGGTTN,0.5

# Biological target: SpCyk3
# Experiment: as above
# Method in brief: as §1
row,Binder,SPOT peptide array binding signal intensity
1,AIPPPVPNRPGGTTN,1

# Biological target: SpHof1
# Experiment: as above
# Method in brief: as §1
row,Binder,SPOT peptide array binding signal intensity
1,AIPPPVPNRPGGTTN,≤ 0

# Biological target: SpHof1-2
# Experiment: as above
# Method in brief: as §1
row,Binder,SPOT peptide array binding signal intensity
1,AIPPPVPNRPGGTTN,≤ 0

# Biological target: SpHof1-3
# Experiment: as above
# Method in brief: as §1
row,Binder,SPOT peptide array binding signal intensity
1,AIPPPVPNRPGGTTN,16

# Biological target: SpHse1
# Experiment: as above
# Method in brief: as §1
row,Binder,SPOT peptide array binding signal intensity
1,AIPPPVPNRPGGTTN,8.5

# Biological target: SpLsb1
# Experiment: as above
# Method in brief: as §1
row,Binder,SPOT peptide array binding signal intensity
1,AIPPPVPNRPGGTTN,959

# Biological target: SpLsb4
# Experiment: as above
# Method in brief: as §1
row,Binder,SPOT peptide array binding signal intensity
1,AIPPPVPNRPGGTTN,2930

# Biological target: SpMyo1
# Experiment: as above
# Method in brief: as §1
row,Binder,SPOT peptide array binding signal intensity
1,AIPPPVPNRPGGTTN,9.5

# Biological target: SpNbp2
# Experiment: as above
# Method in brief: as §1
row,Binder,SPOT peptide array binding signal intensity
1,AIPPPVPNRPGGTTN,6.5

# Biological target: SpPex13
# Experiment: as above
# Method in brief: as §1
row,Binder,SPOT peptide array binding signal intensity
1,AIPPPVPNRPGGTTN,≤ 0

# Biological target: SpRvs167
# Experiment: as above
# Method in brief: as §1
row,Binder,SPOT peptide array binding signal intensity
1,AIPPPVPNRPGGTTN,2560

# Biological target: SpSla1-D1-D2
# Experiment: as above
# Method in brief: as §1
row,Binder,SPOT peptide array binding signal intensity
1,AIPPPVPNRPGGTTN,≤ 0

# Biological target: SpSla1-D3
# Experiment: as above
# Method in brief: as §1
row,Binder,SPOT peptide array binding signal intensity
1,AIPPPVPNRPGGTTN,≤ 0

# From the supplement of paper PMC4466140
